High-throughput results (PubChem BioAssay)
In the library only some 2.5% were active in any assay of this set; here they are far more common.
UHRF1 binding: human UHRF1 methylated DNA binding inhibitors | Q96T88 | UHRF1 binding to methylated oligo, TR-FRET | inhibition, % at 4.4 µM | actives 0.75% (n = 370,000) | AID 687016; in the data active means inhibition above about 21%;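 further: UHRF1 SRA domain binding a hemimethylated CpG hairpin DNA probe; 0% = median of test compound wells and 100% = reference inhibitor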
Target sequence (Q96T88 whole entry, looked up, the tested form may be a part): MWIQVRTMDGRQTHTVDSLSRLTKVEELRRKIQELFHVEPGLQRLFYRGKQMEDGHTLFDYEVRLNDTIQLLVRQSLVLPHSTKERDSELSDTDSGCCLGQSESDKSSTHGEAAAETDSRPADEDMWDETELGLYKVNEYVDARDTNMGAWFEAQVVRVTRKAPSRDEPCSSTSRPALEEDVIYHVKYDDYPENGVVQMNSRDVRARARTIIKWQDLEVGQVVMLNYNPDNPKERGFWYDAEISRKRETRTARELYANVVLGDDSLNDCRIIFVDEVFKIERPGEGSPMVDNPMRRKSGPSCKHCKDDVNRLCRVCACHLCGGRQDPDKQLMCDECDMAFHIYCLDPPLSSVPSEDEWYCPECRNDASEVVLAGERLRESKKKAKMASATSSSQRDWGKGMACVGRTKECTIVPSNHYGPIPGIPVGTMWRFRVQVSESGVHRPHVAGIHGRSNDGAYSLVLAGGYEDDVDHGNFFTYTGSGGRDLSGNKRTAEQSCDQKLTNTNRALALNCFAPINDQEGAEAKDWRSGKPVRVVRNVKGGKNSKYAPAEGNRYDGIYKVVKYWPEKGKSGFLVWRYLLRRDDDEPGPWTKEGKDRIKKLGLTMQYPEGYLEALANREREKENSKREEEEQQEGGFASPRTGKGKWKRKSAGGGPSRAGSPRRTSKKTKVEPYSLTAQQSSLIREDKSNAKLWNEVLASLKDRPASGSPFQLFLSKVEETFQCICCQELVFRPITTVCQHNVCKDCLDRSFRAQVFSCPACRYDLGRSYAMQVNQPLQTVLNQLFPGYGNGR
PRMT1 inh: inhibitors of human PRMT1; Q99873; inhibition, % at 2.79 µM; recombinant PRMT1, activity-based probe fluorescence polarization; AID 652257; actives 1.3% (n = 370,000);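 active means inhibition above about 21% made by adding two undisclosed values, limit read from the data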
MBD2 inh: blocks human MBD2 binding to methylated DNA. TR-FRET, MBD2 binding to methylated oligonucleotide. inhibition, % at 4.4 µM. actives 0.31% (n = 370,000); in the data active means inhibition above about 13%
LEDGF integ inh: blocks HIV-1 LEDGF/p75-dependent DNA integration; TR-FRET IN-LEDGF/p75 DNA integration, Eu/Cy5; inhibition, % at 3.7 µM; actives 0.64% (n = 370,000); AID 743269;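 active means inhibition above the screen-wide mean plus 3 SD, cut at about 13% in these data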;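 further: signal is the Cy5 over europium emission ratio at 671 and 618 nm; 0% = plate median of compound wells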
PRMT1 confirm: confirmation of human PRMT1 inhibitors. actives 42% (n = 3,300). inhibition, % at 2.79 µM. shares compounds with PRMT1 inh. AID 687036. recombinant His-PRMT1, activity-based probe fluorescence polarization;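 active means mean inhibition across replicates above the hit cutoff derived for the earlier primary screen, cut at about 22% in these data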
The depositor's hits bear a star; x = not tested or not shown.

SMILES	UHRF1 binding	PRMT1 inh	MBD2 inh	LEDGF integ inh	PRMT1 confirm
O=C(Cn1cc(S(=O)(=O)Cc2ccc([N+](=O)[O-])cc2)c2ccccc21)N1CCOCC1	1	6	5	-1	x
COc1cc(CCCN2CCNC[C@@H]2Cc2ccccc2)cc(OC)c1OC	-2	-1	0	0	x
COc1cc(N=c2ssnc2Cl)cc(OC)c1	-8	63*	-1	-2	92*
O=C(CSc1nccc(=O)[nH]1)Nc1ccc(F)c(Cl)c1	-2	42*	7	5	30*
Cc1ccc(N2C(=O)CC(Sc3ccccc3C(=O)O)C2=O)c([N+](=O)[O-])c1 (configuration not stated)	-1	63*	5	6	65*
Cc1cc(C(=O)N/N=C/c2c(C)nn(-c3ccccc3)c2C)c(C)o1	1	3	3	-7	x
COC(=O)C(NNc1ccccc1C)(NC(=O)c1ccc(F)cc1)C(F)(F)F (configuration not stated)	-1	50*	-5	-1	10
O=C(O)CSC1CC(=O)N(c2ccc(F)cc2)C1=O (configuration not stated)	5	26*	-1	5	1
Cc1ccccc1NC(=O)CC1SC(=NC2CCCCC2)NC1=O (configuration not stated)	3	32*	-4	-3	3
Cc1cccc(C)c1NC(=O)NS(=O)(=O)c1ccccc1	5	-5	2	1	x
Cc1ccc(NCc2ccccc2O)cc1	-2	0	3	-2	x
Cc1ccc(NC(=O)C2CCCN2c2nn3c(=O)cc(C)nc3s2)cc1 (configuration not stated)	-3	-8	-4	3	x
CCOC(=O)c1c(C)n(CCNC(C)=O)c2ccc(OC)cc12	2	-3	-2	2	x
Cc1oc(-c2ccc3c(c2)OCCO3)cc1C(=O)O	5	42*	-2	7	6
CN1C(=O)CC(c2ccccc2)CC1=O	0	-4	2	0	x
COc1cc(-n2c(C)nc3cc(C(=O)N4CC(C)CC(C)C4)ccc32)cc(OC)c1OC (configuration not stated)	4	-5	2	4	x
COc1ccccc1N1C(=NC(=O)CCC2CCCC2)SC2CS(=O)(=O)CC21 (configuration not stated)	-2	-3	2	2	x
CCOC(=O)c1c(NC(=O)CN2CCN(S(=O)(=O)c3cc(Cl)ccc3Cl)CC2)sc(C(=O)N(C)C)c1C	-1	4	1	1	x
C#CCN1c2ccccc2Sc2cccnc21	-41	63*	-15	-1	13
O=C(CSc1nc2ccccc2s1)NC(=O)NCc1ccco1	4	8	-1	2	x
COC(=O)c1ccccc1SC(CC(=O)c1ccccc1)c1ccc(F)cc1 (configuration not stated)	2	43*	-2	2	48*
O=C(NC1CCCC1)c1cc(=O)[nH]c2ccccc12	-1	-2	1	-6	x
Cc1ccc(N=Cc2c(O)n(C)c(=O)n(C)c2=O)nc1	-1	29*	1	3	-5
CCOC(=S)SCC(=O)Nc1ncc(C)s1	5	59*	-3	-7	46*
CN(Cc1ccccc1N1CCCC1)C(=O)c1cc2ccccc2o1	-3	16	-1	-3	x
SMILES	UHRF1 binding	PRMT1 inh	MBD2 inh	LEDGF integ inh	PRMT1 confirm
COC(=O)C1=C(C)N(Cc2ccc(C)cc2)C(=O)/C1=C\c1ccc(O)c(OC)c1	-5	27*	-10	4	5
COc1ccc(C(=O)/C=C/C(=O)N(CC(=O)NC2CCCCC2)CC2CCCO2)c(O)c1 (configuration not stated)	0	34*	3	3	41*
COc1ccc(Cc2nnc(NC(=O)c3ccc(C)cc3)s2)cc1OC	3	-3	0	6	x
CCOC(=O)C1NC(=O)CC1c1ccccc1 (configuration not stated)	2	-1	-5	7	x
O=C(CC(Nc1cccc(Cl)c1Cl)C(=O)O)c1ccccc1 (configuration not stated)	1	29*	-3	3	-2
Cc1cccc2sc(=S)[nH]c12	5	28*	7	0	16
O=C1CC(N2CCOCC2)C(=O)N1c1ccccc1Cl (configuration not stated)	0	26*	-1	5	2
CC[n+]1c(/C=C2/C=C(C)CC(C)(C)C2)sc2ccc(OC)cc21	1	36*	2	1	1
Cc1ccc(OCC(=O)Nc2ccc(S(=O)(=O)Nc3ccccn3)cc2)cc1C	-8	2	-2	0	x
CN1CCN(C(=O)C2CCN(S(=O)(=O)c3cnc[nH]3)CC2)CC1	1	0	1	-1	x
Cc1[nH]c2ccccc2c1CC#N	4	-4	2	8	x
COC(=O)c1ccccc1NC(=O)CSc1nnc(-c2ccncc2)o1	-1	34*	1	-3	45*
COc1cc(/C=N/NC(=O)c2ccncc2)ccc1OC(C)=O	-3	-2	-4	1	x
N#CC(c1ccccc1)C(CC(=NO)c1ccccc1)c1ccccc1 (configuration not stated)	2	-2	3	0	x
N#Cc1cc2c([nH]c1=S)CCCCCC2	-2	26*	0	-3	12
C[C@@H]1CN([C@@H](C)CO)S(=O)(=O)c2ccc(Br)cc2O[C@H]1CN(C)C(=O)C1CCC1	0	-6	0	-2	x
CC1(C)CC(NC(=O)c2cccc([N+](=O)[O-])c2)CC(C)(C)N1	3	-2	-3	-1	x
O=c1[nH]c2ccc(Cl)cc2c(-c2ccccc2)c1SC(=S)N1CCCCC1	-19	44*	0	-6	24*
COC(=O)c1ccc(COC(=O)CNC(=O)C2CCCCC2)cc1	1	-4	1	-3	x
COC(=O)[C@]1(CNC(=O)Nc2ccc(C)c(Cl)c2)CC(=O)N(C)[C@@H]1c1ccccc1	5	-5	2	3	x
CCN(CC)c1ccc(C=Nn2c(-c3ccc(F)cc3)n[nH]c2=S)c(O)c1	-2	37*	5	2	35*
COc1cccc(CN2CCN(c3nc4nonc4nc3N3CCCCC3)CC2=O)c1	0	4	-4	-6	x
O=C1C(N2CCOCC2)=Cc2cccc3cccc1c23	-14	101*	-22	7	77*
COc1ccc(CCNC(=O)c2coc(=O)c(Br)c2)cc1	0	1	4	-2	x
CC(=O)c1sc(NC(=O)C2CC(=O)N(Cc3ccccc3)C2)nc1-c1ccccc1 (configuration not stated)	-1	4	-5	1	x
O=C(O)C(O)(c1ccccc1)C(O)c1ccccc1 (configuration not stated)	2	-3	-5	9	x
